Results: PubChem BioAssay AID1159580 (chemical genetic matrix, 2015)
About 2,000 (36%) of roughly 5,500 compounds were called active. Inconclusive results (about 18%) are left out. No stated cut-off is given here; in the data, active means normalized growth mostly below about 0.91 (no sharp cut-off); inconclusive means no clear call, values can overlap the other calls; inactive means mostly above about 0.92. Some of the results follow.

Experiment: chemical genetic growth profiling, strain panel (AID 1159580);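 further: tested at 20 µM; growth read once vehicle control cultures reached saturation at 30 °C; 1 = growth at the plate median or of vehicle wells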
Settings: S. cerevisiae deletion strains, growth OD

Measured: normalized growth

CC(=O)O[C@@H]1c2c(ccc3ccc(=O)oc23)OC(C)(C)[C@@H]1OC(=O)CC(C)C
active: locus YDR137W, strain rgp1, stronger effect = lower value 0.796 | locus YDR392W, strain spt3, stronger effect = lower value 0.591 | locus YLR262C, strain YPT6 (second series), stronger effect = lower value 0.794 | locus YNL071W, strain lat1, stronger effect = lower value 0.882
inactive: locus YAL021C, strain ccr4, stronger effect = lower value 1.03 | locus YAL026C, strain drs2, stronger effect = lower value 0.993 | locus YAL030W, strain snc1, stronger effect = lower value 1 | locus YBL061C, strain skt5, stronger effect = lower value 0.992 | locus YBR009C, strain hhf1, stronger effect = lower value 1.05 | locus YBR021W, strain FUR4, stronger effect = lower value 1.02 | locus YBR023C, strain chs3, stronger effect = lower value 0.991 | locus YBR171W, strain sec66, stronger effect = lower value 0.974 | locus YBR229C, strain ROT2, stronger effect = lower value 0.993 | locus YBR231C, strain swc5, stronger effect = lower value 1 | locus YBR279W, strain paf1, stronger effect = lower value 1.02 | locus YCL011C, strain gbp2, stronger effect = lower value 1.01 | locus YCL016C, strain dcc1, stronger effect = lower value 1 | locus YCL029C, strain bik1, stronger effect = lower value 1.03 | locus YCL061C, strain MRC1, stronger effect = lower value 1 | locus YCL069W, strain vba3, stronger effect = lower value 1.01 | locus YCR088W, strain abp1, stronger effect = lower value 0.997 | locus YDL005C, strain med2, stronger effect = lower value 0.995 | locus YDL035C, strain GPR1, stronger effect = lower value 1.01 | locus YDL040C, strain nat1, stronger effect = lower value 1.01 | locus YDL074C, strain BRE1, stronger effect = lower value 1.01 | locus YDL101C, strain DUN1, stronger effect = lower value 1 | locus YDL134C, strain PPH21, stronger effect = lower value 0.977 | locus YDL185W, strain tfp1, stronger effect = lower value 1.03 | locus YDL192W, strain arf1, stronger effect = lower value 1 | locus YDR001C, strain nth1, stronger effect = lower value 1.01 | locus YDR069C, strain doa4, stronger effect = lower value 1 | locus YDR101C, strain arx1, stronger effect = lower value 1.05 | locus YDR159W, strain sac3, stronger effect = lower value 0.974 | locus YDR162C, strain NBP2, stronger effect = lower value 0.976 | locus YDR195W, strain ref2 1.07 | locus YDR297W, strain sur2, stronger effect = lower value 0.994 | locus YDR318W, strain mcm21, stronger effect = lower value 0.978 | locus YDR334W, strain swr1, stronger effect = lower value 1.01 | locus YDR335W, strain msn5, stronger effect = lower value 1.02 | locus YDR388W, stronger effect = lower value 1.01 | locus YDR502C, strain sam2, stronger effect = lower value 1 | locus YEL003W, strain gim4, stronger effect = lower value 1.02 | locus YEL037C, strain rad23, stronger effect = lower value 1.01 | locus YEL061C, strain CIN8 (second series), stronger effect = lower value 1.01 | locus YEL061C, strain CIN8, stronger effect = lower value 0.978 | locus YER015W, strain faa2, stronger effect = lower value 1.01 | locus YER016W, strain bim1, stronger effect = lower value 0.995 | locus YER110C, stronger effect = lower value 1.03 | locus YER111C, strain swi4, stronger effect = lower value 1 | locus YER155C, strain BEM2 (second series), stronger effect = lower value 0.972 | locus YER155C, strain BEM2, stronger effect = lower value 1 | locus YER167W, strain BCK2, stronger effect = lower value 1 | locus YFR010W, strain ubp6, stronger effect = lower value 1.03 | locus YGL078C, strain dbp3, stronger effect = lower value 1.02 | locus YGL086W, strain mad1, stronger effect = lower value 1.03 | locus YGL167C, strain pmr1, stronger effect = lower value 0.989 | locus YGL173C, strain kem1, stronger effect = lower value 0.987 | locus YGL227W, strain vid30, stronger effect = lower value 1 | locus YGL240W, strain doc1, stronger effect = lower value 1.02 | locus YGL248W, strain PDE1, stronger effect = lower value 0.994 | locus YGL253W, strain hxk2, stronger effect = lower value 0.986 | locus YGR078C, strain PAC10, stronger effect = lower value 1 | locus YGR135W, strain pre9, stronger effect = lower value 1 | locus YGR252W, strain gcn5, stronger effect = lower value 1 | locus YHR013C, strain ard1, stronger effect = lower value 1.01 | locus YHR027C, strain rpn1, stronger effect = lower value 0.999 | locus YHR030C, strain SLT2, stronger effect = lower value 0.988 | locus YHR079C, strain IRE1 (second series), stronger effect = lower value 1.01 | locus YHR094C, strain hxt1, stronger effect = lower value 1.01 | locus YHR129C, strain ARP1, stronger effect = lower value 0.993 | locus YHR142W, strain chs7, stronger effect = lower value 0.99 | locus YHR200W, strain rpn10, stronger effect = lower value 1.03 | locus YIL066C, strain RNR3, stronger effect = lower value 0.982 | locus YIL073C, strain SPO22, stronger effect = lower value 1.01 | locus YIL125W, strain kgd1, stronger effect = lower value 1.02 | locus YIR030C, strain dcg1, stronger effect = lower value 1 | locus YJL092W, strain hpr5, stronger effect = lower value 0.998 | locus YJL095W, strain BCK1 (second series), stronger effect = lower value 0.995 | locus YJL095W, strain BCK1, stronger effect = lower value 0.94 | locus YJL115W, strain asf1, stronger effect = lower value 1.01 | locus YJL129C, strain trk1, stronger effect = lower value 0.918 | locus YJL134W, strain LCB3, stronger effect = lower value 0.994 | locus YJL154C, strain vps35, stronger effect = lower value 1.01 | locus YJL164C, strain tpk1, stronger effect = lower value 1.02 | locus YJL166W, strain qcr8, stronger effect = lower value 0.961 | locus YJL168C, strain set2, stronger effect = lower value 1.02 | locus YJL187C, strain SWE1 (second series), stronger effect = lower value 1 | locus YJL187C, strain SWE1, stronger effect = lower value 0.996 | locus YJR043C, strain POL32, stronger effect = lower value 1.03 | locus YKL009W, strain mrt4, stronger effect = lower value 1.01 | locus YKL068W, stronger effect = lower value 0.996 | locus YKL085W, strain MDH1 (second series), stronger effect = lower value 0.988 | locus YKL085W, strain MDH1, stronger effect = lower value 0.988 | locus YKL160W, strain elf1, stronger effect = lower value 0.928 | locus YKL190W, strain CNB1, stronger effect = lower value 0.989 | locus YKR001C, strain vps1, stronger effect = lower value 1.01 | locus YKR026C, strain gcn3, stronger effect = lower value 0.998 | locus YKR091W, strain srl3, stronger effect = lower value 0.997 | locus YLL001W, strain dnm1, stronger effect = lower value 0.957 | locus YLL026W, stronger effect = lower value 1 | locus YLL041C, strain sdh2, stronger effect = lower value 1 | locus YLR027C, strain aat2, stronger effect = lower value 0.999 | locus YLR039C, strain RIC1, stronger effect = lower value 0.921 | locus YLR058C, strain SHM2, stronger effect = lower value 0.982 | locus YLR102C, strain apc9, stronger effect = lower value 1.01 | locus YLR221C, strain rsa3, stronger effect = lower value 0.979 | locus YLR258W, strain gsy2, stronger effect = lower value 1.01 | locus YLR262C, strain YPT6, stronger effect = lower value 0.889 | locus YLR268W, strain sec22, stronger effect = lower value 1.03 | locus YLR320W, strain mms22, stronger effect = lower value 0.918 | locus YLR330W, strain CHS5, stronger effect = lower value 1 | locus YLR342W, strain FKS1 (second series), stronger effect = lower value 1 | locus YLR342W, strain FKS1, stronger effect = lower value 0.98 | locus YLR357W, strain rsc2, stronger effect = lower value 1.07 | locus YLR370C, strain arc18, stronger effect = lower value 1 | locus YLR371W, strain rom2, stronger effect = lower value 1.02 | locus YLR384C, strain iki3, stronger effect = lower value 1.01 | locus YLR418C, strain cdc73, stronger effect = lower value 0.947 | locus YML016C, strain PPZ1, stronger effect = lower value 0.992 | locus YML032C, strain rad52, stronger effect = lower value 0.992 | locus YML120C, strain ndi1, stronger effect = lower value 0.989 | locus YML124C, strain tub3, stronger effect = lower value 1 | locus YMR058W, strain fet3, stronger effect = lower value 1 | locus YMR078C, strain ctf18, stronger effect = lower value 1 | locus YMR125W, strain sto1, stronger effect = lower value 0.976 | locus YMR129W, stronger effect = lower value 1 | locus YMR205C, strain PFK2, stronger effect = lower value 0.878 | locus YMR223W, strain ubp8, stronger effect = lower value 0.986 | locus YMR231W, strain pep5, stronger effect = lower value 1 | locus YMR263W, strain SAP30, stronger effect = lower value 0.996 | locus YMR307W, strain GAS1, stronger effect = lower value 0.848 | locus YNL067W, strain RPL9B, stronger effect = lower value 0.998 | locus YNL209W, strain ssb2, stronger effect = lower value 1.01 | locus YNL233W, strain BNI4, stronger effect = lower value 1.02 | locus YNL248C, strain rpa49, stronger effect = lower value 0.952 | locus YNL250W, strain rad50, stronger effect = lower value 1.02 | locus YNL271C, strain bni1, stronger effect = lower value 0.999 | locus YNL298W, strain CLA4, stronger effect = lower value 1.02 | locus YNL307C, strain MCK1, stronger effect = lower value 1.01 | locus YNL322C, strain KRE1 (second series), stronger effect = lower value 1.01 | locus YNL322C, strain KRE1, stronger effect = lower value 0.995 | locus YNR049C, strain mso1, stronger effect = lower value 1.01 | locus YNR052C, strain pop2, stronger effect = lower value 1 | locus YOL012C, strain htz1 0.997 | locus YOL147C, strain pex11, stronger effect = lower value 1 | locus YOR001W, strain rrp6, stronger effect = lower value 1.03 | locus YOR061W, strain CKA2, stronger effect = lower value 0.985 | locus YOR069W, strain VPS5, stronger effect = lower value 0.992 | locus YOR070C, strain gyp1, stronger effect = lower value 1 | locus YOR080W, strain dia2, stronger effect = lower value 1.02 | locus YOR083W, strain WHI5, stronger effect = lower value 0.949 | locus YOR106W, strain vam3, stronger effect = lower value 0.968 | locus YOR136W, strain idh2, stronger effect = lower value 1.03 | locus YOR144C, strain elg1, stronger effect = lower value 1.01 | locus YOR184W, strain ser1, stronger effect = lower value 0.921 | locus YOR265W, strain rbl2, stronger effect = lower value 1.01 | locus YOR270C, strain vph1, stronger effect = lower value 0.883 | locus YOR290C, strain snf2, stronger effect = lower value 1 | locus YOR316C, strain cot1, stronger effect = lower value 1.01 | locus YPL051W, strain arl3, stronger effect = lower value 0.951 | locus YPL078C, strain atp4, stronger effect = lower value 0.93 | locus YPL106C, strain sse1, stronger effect = lower value 1.06 | locus YPL240C, strain hsp82, stronger effect = lower value 1 | locus YPL241C, strain CIN2, stronger effect = lower value 0.973 | locus YPR119W, strain clb2, stronger effect = lower value 1 | locus YPR141C, strain kar3, stronger effect = lower value 0.994 | locus YPR163C, strain tif3, stronger effect = lower value 1.01 | locus YPR167C, strain met16, stronger effect = lower value 1.01 | strain wtn01, stronger effect = lower value 1.04
